Pf growth 96h – P. falciparum growth inhibition at 96 hour, primary screen for plastid delayed-death inhibitors; P. falciparum luciferase reporter growth, 96 h; 6.9% of 320,000 active; AID 504834; Potency, µM (highest dose often 28.7 µM), without a hit: at the highest dose activity change, negative = inhibition, most hits filed as inhibitors; note: potency is the fitted concentration of half-maximal effect; % is set by controls: 0 for no effect and ±100 for the full control effect
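Infected RBCs, 2% Hct / 0.05% parasitemia final; luciferase-reporter P. falciparum; cpd 96 h, 37 C, 5% CO2; luciferase detection reagent; luminescence.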
Pf growth 48h – inhibits P. falciparum growth in the first generation, 48 h; P. falciparum luciferase growth in erythrocytes, 48 h; AID 504832; 5.9% of 310,000 active; Potency, µM (top dose mostly 28.7 µM), inactives show at the top dose activity change, negative = inhibition, hits mostly inhibitors; note: potency is the fitted concentration of half-maximal effect; % is set by controls: 0 for no effect and ±100 for the full control effect
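Luciferase-expressing P. falciparum in infected erythrocytes (2% hematocrit, 0.1% parasitemia final) in RPMI 1640/0.5% Albumax were exposed to compound for 48 hours at 37 C, 5% CO2; growth read as luminescence.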
Cycloheximide cs – affects cycloheximide protein synthesis inhibition readout, counter-screen | cell reporter, cycloheximide protein synthesis inhibition counterscreen | 12% of 300,000 active | max response, %; in the data active = max response mostly above about 13%, no sharp cut-off; inactive = mostly below about 14%; note: read at 38.3 µM for the half of the compounds with a filed dose; 0% is about no effect
Shiga inhibitor – Shiga toxin inhibition. Vero cells, Shiga toxin protein synthesis inhibition reporter. inhibition, % at 38.7 µM. 9.2% of 290,000 active. AID 2315; in the data active = inhibition mostly above about 28%, no sharp cut-off; inactive = mostly below about 43%; note: 0% is about no effect
Numbers without * were called inactive; [ ] = dose if it differs, or a comment. Sampled rows, rich in hits. Any-hit rate of the full collection: about 21%. Unless noted, calls come from the whole dose curve; as a rule, active = well fitted inhibition curve with a large enough effect; inconclusive = small, poorly fitted or top-dose-only effect, or another doubt; inactive = no such curve, though single readings can be large or run the other way.

Screening CC1Sc2ccc(S(=O)(=O)CCC(=O)Nc3ccccn3)cc2NC1=O (stereo not given) returned Pf growth 96h 9.3µM*, Pf growth 48h 14%, Cycloheximide cs 2 and Shiga inhibitor -3.
For COc1ccc(Cl)cc1NC(=O)CN(C)CC(=O)Nc1cc(OC)c(OC)c(OC)c1 the results were Pf growth 96h inconclusive, Pf growth 48h 15µM*, Cycloheximide cs -7 and Shiga inhibitor -7.
`N#Cc1ccc(COC(=O)c2cnc(Cl)c(Cl)c2)cc1` gave Pf growth 96h -14%, Pf growth 48h 12%, Cycloheximide cs -3 and Shiga inhibitor 23.
For CCC(=O)NC(Nc1sc2c(c1C(=O)OC)CCN(C)C2)(C(F)(F)F)C(F)(F)F the results were Pf growth 96h inconclusive, Pf growth 48h inconclusive, Cycloheximide cs -3 and Shiga inhibitor -1.
`CN(C)C(=O)CCC(=O)N1CCCC(C(=O)c2ccc3c4c(cccc24)CC3)C1` (stereo not given) gave Pf growth 96h 15µM*, Pf growth 48h -2%, Cycloheximide cs 10 and Shiga inhibitor 14.
For CC(=O)Nc1ccc(S(=O)(=O)NC(C)C(=O)NCC(c2ccco2)N(C)C)cc1 (stereo not given) the results were Pf growth 96h 16% and Pf growth 48h -28%.
`COc1cnc(-c2ccccn2)nc1Oc1ccc(Cl)cc1` gave Pf growth 96h 5.2µM*, Pf growth 48h 0.37µM*, Cycloheximide cs 20 and Shiga inhibitor -8.
For O=C(Nc1ccc2c(c1)CN(Cc1ccc(CO)o1)CC2)c1ccc(C(F)(F)F)cc1 the results were Pf growth 96h 66%, Pf growth 48h inconclusive, Cycloheximide cs 44* and Shiga inhibitor 35.
For CCCc1nc2ccc(NC(=O)c3cccs3)cc2c(=O)n1Cc1ccccc1Cl the results were Pf growth 96h inconclusive, Pf growth 48h 1.9µM*, Cycloheximide cs 12 and Shiga inhibitor 1.
Screening CC(=O)c1c(C)[nH]c(C(=O)Nc2cccc(C#N)c2)c1C returned Pf growth 96h inconclusive, Pf growth 48h inconclusive, Cycloheximide cs 1 and Shiga inhibitor 52.
Screening CCOC(=O)c1c(CN(C)C)n(C)c2c(O)c(N=NC(N)=O)c3ccc(Br)cc3c12 returned Pf growth 96h 4%, Pf growth 48h 0.41µM*, Cycloheximide cs -1 and Shiga inhibitor 22.
For Cc1ccc(-n2[nH]c(C)c(CCC#N)c2=O)cc1 the results were Pf growth 96h -25%, Pf growth 48h -13%, Cycloheximide cs -3 and Shiga inhibitor -5.
COC(=O)c1ccc(N)c(N=CC2=C(O)CC(C)(C)CC2=O)c1 was read as Pf growth 96h 62%, Pf growth 48h 25%, Cycloheximide cs 50* and Shiga inhibitor 19*.
Screening COCCNC(=O)CN(C(=O)Cn1nnc2ccccc21)c1ccc(F)c(Cl)c1 returned Pf growth 96h 10µM*, Pf growth 48h 18%, Cycloheximide cs -2 and Shiga inhibitor -18.
For O=C(NCc1ccc(C(=O)O)cc1)OCc1ccccc1 the results were Pf growth 96h inconclusive, Pf growth 48h 13%, Cycloheximide cs -1 and Shiga inhibitor -3.
Screening Cn1c(=O)[nH]c(=O)c2c1nc(N1CCCC1)n2CCCSc1nnnn1-c1ccccc1 returned Pf growth 96h 6.6µM*, Pf growth 48h inconclusive, Cycloheximide cs -4 and Shiga inhibitor -11.
Cn1c(=O)c2c(nc(SCC(=O)c3ccccc3F)n2C)n(C)c1=O was read as Pf growth 96h 1.9µM*, Pf growth 48h 52%, Cycloheximide cs 2 and Shiga inhibitor -14.
Screening Cc1nnc(SCc2cccc([N+](=O)[O-])c2)[nH]c1=O returned Pf growth 96h 28%, Pf growth 48h 16%, Cycloheximide cs -2 and Shiga inhibitor 23.
`COc1ccc(C(=O)N2CC(c3ccccc3)CC2=O)cc1` (stereo not given) gave Pf growth 96h 43%, Pf growth 48h -50%, Cycloheximide cs 44* and Shiga inhibitor 63*.
O=C(NCC(=O)N(Cc1cccs1)C(C(=O)NC1CCCC1)c1ccncc1)c1ccco1 (stereo not given) was read as Pf growth 96h inconclusive, Pf growth 48h -19%, Cycloheximide cs 1 and Shiga inhibitor 9.
COc1ccc(C2NS(=O)(=O)OCC2C)cc1 (stereo not given) was read as Pf growth 96h 23%, Pf growth 48h 30%, Cycloheximide cs -4 and Shiga inhibitor -10.
C/C(=N/Nc1nc(C)cc(C)n1)c1ccc(Br)cc1 was read as Pf growth 96h -34%, Pf growth 48h inconclusive and Cycloheximide cs -2.
For CCOC(=O)C1=C(C)NC(C)=C(C(=O)OCC)C1/C=C/c1ccccc1OC the results were Pf growth 96h inconclusive, Pf growth 48h 9.3µM*, Cycloheximide cs 5 and Shiga inhibitor -6.
`Clc1cccc(-c2nn3c(-c4ccncc4)nnc3s2)c1` gave Pf growth 96h 13µM*, Pf growth 48h 20%, Cycloheximide cs -3 and Shiga inhibitor -18.
